About 83,000 compounds went through this panel and 20% of them were active in at least one assay; those are over-represented in the sample as a whole.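 For each line, cells grew in 96-well plates with the test compound present at a single concentration for 48 hours.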 Activity calls are given as the source filed them. Rule for the calls: active = growth percent below 10; inactive = the rest.
Columns and labels:
Experiment in all cases: NCI-60 one-dose screen, 48 h (100 = growth as untreated, 0 = no growth, -100 = all killed)
[1] = test system: DU-145 prostate; details: 10 µM unless noted
[2] = test system: K-562 leukemia; details: 10 µM unless noted
[3] = test system: MALME-3M melanoma; details: 10 µM unless noted
[4] = test system: RXF 393 renal; details: 10 µM unless noted
[5] = test system: SF-268 CNS; details: 10 µM unless noted
[6] = test system: SF-295 CNS; details: 10 µM unless noted
[7] = test system: SF-539 CNS; details: 10 µM unless noted
[8] = test system: UACC-257 melanoma; details: 10 µM unless noted
[9] = test system: HCT-15 colon; details: 10 µM unless noted
[10] = test system: HT29 colon; details: 10 µM unless noted
[11] = test system: SNB-75 CNS; details: 10 µM unless noted
[12] = test system: SNB-19 CNS; details: 10 µM unless noted
[13] = test system: U251 CNS; details: 10 µM unless noted
[14] = test system: PC-3 prostate; details: 10 µM unless noted
[15] = test system: SK-MEL-5 melanoma; details: 10 µM unless noted
[16] = test system: UACC-62 melanoma; details: 10 µM unless noted
[17] = test system: LOX IMVI melanoma; details: 10 µM
[18] = test system: SK-MEL-28 melanoma; details: 10 µM unless noted
[19] = test system: M14 melanoma; details: 10 µM unless noted
[20] = test system: MDA-MB-231 breast; details: 10 µM unless noted

Measured: growth

OC1Cc2ccccc2C1
inactive: [1] 103% | [2] 48.3% | [3] 95.2% | [4] 101% | [5] 102% | [6] 95.2% | [7] 97.1% | [8] 90.9% | [9] 93.3% | [10] 100% | [11] 93.6% | [12] 100% | [13] 105% | [14] 95.4% | [15] 101% | [16] 95.6% | [17] 93.3% | [18] 102%

CCOC(C=O)OCC
inactive: [1] 104% | [2] 106% | [3] 92.6% | [4] 121% | [5] 98.3% | [6] 99% | [7] 97.8% | [8] 96.6% | [19] 106% | [9] 102% | [10] 99.7% | [11] 98.5% | [12] 106% | [13] 97.4% | [14] 95.1% | [15] 106% | [16] 104% | [17] 94.1% | [18] 116%

CC(=O)NNC(=S)N/C=C/c1c(C)ccc([N+](=O)[O-])c1[N+](=O)[O-]
inactive: [1] 104% | [2] 102% | [20] 99.3% | [4] 105% | [5] 96.7% | [6] 103% | [7] 99.7% | [8] 99.6% | [19] 89.6% | [9] 96.5% | [10] 105% | [11] 88.5% | [12] 113% | [13] 112% | [14] 97.2% | [15] 105% | [16] 98.5% | [17] 96% | [18] 101%

C1C[S+]2CC[S+]1CC2
inactive: [1] 105% | [2] 104% | [3] 99.9% | [4] 106% | [5] 102% | [6] 99% | [7] 108% | [8] 94.9% | [19] 101% | [9] 105% | [10] 98.9% | [11] 117% | [12] 103% | [13] 96.4% | [14] 101% | [15] 98.8% | [16] 104% | [17] 95.8% | [18] 118%

C=CC1=NC(C)(C)CC(C)O1 (centres undefined)
inactive: [1] 113% | [2] 107% | [3] 107% | [20] 110% | [5] 109% | [7] 97.8% | [8] 95.4% | [9] 98.9% | [10] 106% | [11] 72% | [12] 99.5% | [14] 102% | [15] 105% | [16] 100% | [17] 98.4% | [18] 96.6%

CC(C)(N)CO[C@H]1C[C@H]2CC[C@@]1(C)C2(C)C
inactive: [1] 102% | [2] 123% | [3] 97.1% | [4] 87.6% | [5] 91.5% | [6] 97.7% | [7] 99.4% | [8] 97.1% | [19] 90% | [9] 90.7% | [10] 101% | [11] 89.3% | [12] 103% | [13] 96.6% | [14] 88.8% | [15] 86.1% | [16] 101% | [17] 98.6% | [18] 94.7%

CCN(C(C)=O)c1ccc([N+](=O)[O-])cc1
inactive: [1] 110% | [2] 107% | [3] 101% | [4] 106% | [5] 103% | [6] 108% | [7] 109% | [8] 94.9% | [19] 113% | [9] 109% | [10] 104% | [11] 108% | [12] 101% | [13] 90.8% | [14] 97.5% | [15] 96.2% | [16] 97.5% | [17] 98.6% | [18] 106%

CC(=O)NC(O)C(Cl)Cl (centres undefined)
inactive: [1] 99.2% | [2] 84.3% | [3] 96.7% | [4] 113% | [5] 95% | [6] 93.6% | [7] 90.6% | [8] 107% | [19] 110% | [9] 102% | [10] 105% | [11] 103% | [12] 106% | [13] 91.4% | [14] 96.4% | [15] 102% | [16] 106% | [17] 87.8% | [18] 103%

O=c1cc(C(F)(F)F)[nH]c(=S)[nH]1
inactive: [1] 109% | [2] 111% | [3] 96.6% | [4] 104% | [5] 121% | [6] 98.3% | [7] 96.5% | [8] 99.2% | [19] 108% | [9] 103% | [10] 108% | [11] 102% | [12] 94.4% | [13] 101% | [14] 116% | [15] 98.7% | [16] 99.5% | [18] 105%

NNC(=O)CCCCl
inactive: [1] 108% | [2] 105% | [20] 104% | [4] 96.6% | [5] 102% | [6] 102% | [7] 106% | [8] 105% | [19] 100% | [9] 104% | [10] 112% | [11] 95% | [12] 121% | [13] 98.3% | [14] 104% | [15] 102% | [16] 103% | [17] 91.3% | [18] 110%

COc1ccc(C2CC(c3ccccc3)=Nc3ccccc3S2)cc1 (centres undefined)
inactive: [1] 99.8% | [2] 77.9% | [3] 82.5% | [20] 98.9% | [5] 105% | [7] 111% | [8] 103% | [19] 106% | [9] 98.3% | [10] 92.8% | [11] 80.7% | [12] 93.8% | [14] 82.7% | [15] 94.2% | [16] 97.9% | [17] 95% | [18] 98.4%

Cc1[nH]n(-c2ccccc2)c(=O)c1C=NC(=S)C(N)=S
inactive: [1] 106% | [2] 101% | [20] 98.9% | [4] 106% | [5] 100% | [6] 98.4% | [7] 106% | [8] 97.7% | [19] 103% | [9] 99.3% | [10] 111% | [11] 87.5% | [12] 96.8% | [13] 100% | [14] 85.8% | [15] 99.3% | [16] 93% | [17] 99.7% | [18] 110%

O=C(O)c1ccc([N+](=O)[O-])cc1S(=O)(=O)O
inactive: [1] 104% | [2] 107% | [3] 108% | [4] 114% | [5] 98% | [6] 102% | [7] 107% | [8] 100% | [19] 108% | [9] 106% | [10] 99% | [11] 118% | [12] 105% | [13] 94.9% | [14] 100% | [15] 99.7% | [16] 101% | [17] 98.1% | [18] 103%

c1ccc(Oc2c3ccccc3nc3ccccc23)cc1
inactive: [20] 31.2% | [4] 25.4% | [5] 22.7% | [8] 56.7% | [9] 14.6% | [11] 41.5% | [12] 91.9% | [13] 11.7% | [14] 20.1% | [15] 13.6% | [16] 45.7% | [17] 31.3% | [18] 61.2%
active: [1] 8.05% | [2] 8.65% | [6] -39.1% | [7] -19.6% | [19] -13.2% | [10] 2.51%

CCOC(=N)CC(=O)Nc1cccc(C)c1Cl
inactive: [1] 107% | [2] 122% | [20] 89.5% | [4] 97.5% | [5] 101% | [6] 97.2% | [7] 99.6% | [8] 103% | [19] 94.9% | [9] 100% | [10] 116% | [11] 86% | [12] 109% | [13] 103% | [14] 93.6% | [15] 94.9% | [16] 93.9% | [17] 93% | [18] 105%

CC(=O)NCNC(C)=O
inactive: [1] 118% | [2] 112% | [20] 118% | [4] 108% | [5] 110% | [7] 91.3% | [8] 95.4% | [19] 111% | [9] 101% | [10] 111% | [11] 92.4% | [12] 107% | [13] 103% | [14] 88.9% | [15] 102% | [16] 112% | [17] 113% | [18] 107%

COCC(N)=O
inactive: [1] 98.4% | [2] 91.8% | [20] 108% | [4] 108% | [5] 103% | [6] 102% | [7] 96% | [8] 116% | [19] 105% | [9] 100% | [10] 102% | [11] 102% | [12] 107% | [13] 104% | [14] 94.6% | [15] 102% | [16] 109% | [17] 99.7% | [18] 121%

Cc1ccc[n+](CCC(N)=O)c1
inactive: [1] 103% | [3] 79.3% | [20] 92.3% | [4] 106% | [5] 97.6% | [6] 93.5% | [7] 87.3% | [8] 103% | [19] 109% | [9] 111% | [10] 98.1% | [11] 87% | [12] 104% | [13] 87.4% | [14] 86.1% | [15] 102% | [16] 101% | [17] 82% | [18] 99.9%
